Consider 40 molecules from the supplement of paper PMC8540655.

In the test the test system is Aedes aegypti larvae. Nature of the test: larval motility relative to same well at 0 h (fraction); higher = more motile (less active compound), active = 0.4 or less. As to conditions: 10 µM; 2 h. The gist of the method:
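Larvae (Aedes aegypti, hatched in pond salt solution with yeast at 25 °C and taken 18–24 h later) were plated at about 10 per 100 µL well. Compounds at 10 µM in 1% v/v DMSO were imaged with INVAPP at 0, 2 and 24 h, alongside solvent and larvicide controls on each plate. Reported relative motility is each well's score over its own starting score, as a median of three independent larval batches.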
`CC(C)c1ccc(COc2cccc(-c3cc(S(C)=O)c(C#N)c(=O)[nH]3)c2)cc1` (stereo not given): the larval motility was 0.682 (inactive).

Consider `Cc1c(OCC(F)(F)F)ccnc1CS(=O)c1nc2ccccc2[nH]1` (stereo not given), for which the larval motility is 1.17 (inactive).

Turning to `O=C(Nc1ccccc1)N(Cc1cc(Br)ccc1O)c1ccc(F)cc1`, the larval motility is 0.646 (inactive).

In the case of `Cc1ncc([N+](=O)[O-])n1CC(O)CN1CCOCC1` (stereo not given), the larval motility was 1.3 (inactive).

For `O=C(NO)C1(CS(=O)(=O)c2ccc(Oc3ccc(Cl)cc3)cc2)CCOCC1`, the larval motility was 0.471 (inactive).

Turning to `CC(C)CCN1C(=O)C(C2=NS(=O)(=O)c3cc(NS(C)(=O)=O)ccc3N2)=C(O)[C@@H]2[C@H]3CC[C@H](C3)[C@@H]21`, the larval motility was 0.853 (inactive).

As to `Cc1cccc(C)c1C(=O)Nc1nc(-c2ccccn2)cc2ccccc12`, the larval motility was 0.564 (inactive).

Regarding `O=S(=O)(NCB(O)O)c1cc2c(Cl)ccc(Cl)c2s1`, the larval motility is 0.568 (inactive).

For `CCC(CC)[C@H](NC(C)=O)[C@@H]1[C@H](O)[C@@H](C(=O)O)C[C@H]1NC(=N)N`, the larval motility was 0.729 (inactive).

As for `CN1CCN(Cc2ccc(-c3cnc4[nH]cc(-c5ccc6[nH]ccc6c5)c4c3)cc2)CC1`, the larval motility was 0.696 (inactive).

As for `CCc1cc(CCCOc2c(C)cc(-c3noc(C(F)(F)F)n3)cc2C)on1`, the larval motility is 0.695 (inactive).

Regarding `CC(=N)N1CC[C@H](SC2=C(C(=O)O)N3C(=O)[C@@H]([C@@H](C)O)[C@H]3C2)C1`, the larval motility was 1.05 (inactive).

Take `CC(C)(C)NC(=O)[C@@H]1CN(Cc2cnc3occc3c2)CCN1C[C@@H](O)C[C@@H](Cc1ccccc1)C(=O)N[C@H]1c2ccccc2C[C@H]1O`: the larval motility was 0.857 (inactive).

Take `COC(=O)Nc1nc2c(C)cccc2[nH]1`: the larval motility is 0.678 (inactive).

For the molecule `CC(C)Nc1nc2cc(Cl)c(Cl)cc2n1[C@H]1O[C@@H](CO)[C@H](O)[C@@H]1O`, the larval motility was 1.1 (inactive).

In the case of `CCC[C@@H]1C[C@@H](C(=O)N[C@@H]([C@H]2O[C@H](SC)[C@H](O)[C@@H](O)[C@H]2O)[C@H](C)Cl)N(C)C1`, the larval motility was 0.804 (inactive).

For the molecule `COC(=O)Nc1nc2cc(Sc3ccccc3)ccc2[nH]1`, the larval motility is 0.997 (inactive).

Take `Cc1ccc(N2CCC(CCOc3ccc(S(C)(=O)=O)cc3)CC2)nn1`: the larval motility was 0.943 (inactive).

Regarding `Nc1nc(NC2Cc3ccc(F)cc3C2)nc(N2CCCCC2)n1` (stereo not given), the larval motility is 0.662 (inactive).

Take `CCNC(=O)Nc1cc2c(-c3ccnc(C)c3)ccc(CNC(=O)OC)c2cn1`: the larval motility was 0.695 (inactive).

In the case of `CCCCCCCCCN1C[C@@H](O)[C@H](O)[C@@H](O)[C@@H]1CO`, the larval motility is 0.996 (inactive).

Consider `O=C(/C=C\n1cnc(-c2cc(C(F)(F)F)cc(C(F)(F)F)c2)n1)NNc1ccccn1`, for which the larval motility was 1.12 (inactive).

`COc1cccc(N2CCN(C3=Nc4c(F)cccc4[C@H](CC(=O)O)N3c3cc(C(F)(F)F)ccc3OC)CC2)c1`: the larval motility was 1.02 (inactive).

`CCN(CC)CCCC(C)Nc1ccnc2cc(Cl)ccc12` (stereo not given): the larval motility is 0.715 (inactive).

Turning to `CC(=O)N1CCN(c2ccc(OCC3COC(Cn4ccnc4)(c4ccc(Cl)cc4Cl)O3)cc2)CC1` (stereo not given), the larval motility was 0.527 (inactive).

Consider `CCc1cc(CCC(=O)Nc2ccccc2O)c(=O)[nH]c1C`, for which the larval motility is 0.689 (inactive).

Take `Cc1ncc([N+](=O)[O-])n1CC(C)O` (stereo not given): the larval motility is 1.43 (inactive).

With `Cc1[nH]c2ccccc2c1CCNCc1ccc(/C=C/C(=O)NO)cc1`, the larval motility was 1.05 (inactive).

Regarding `O=C(Nc1ccc(Cl)c(C(F)(F)F)c1)C(CCCl)C(=O)Nc1ccc(Cl)c(C(F)(F)F)c1`, the larval motility is 0.848 (inactive).

Consider `O=C(c1nc2c(C(F)(F)F)cc(C3CC3)cn2c1Cl)N1CCN([C@H]2CC[C@H](O)CC2)C(=O)C1`, for which the larval motility is 0.697 (inactive).

In the case of `O=C(NC(=O)N1CCCc2ccccc21)c1cccc(Cl)c1`, the larval motility was 0.838 (inactive).

Take `Cc1c(N)cccc1Cn1ccc(OCCc2cccs2)cc1=O`: the larval motility was 0.953 (inactive).

For `CC(C)=CCC/C(C)=C/CNCCNC1C2CC3CC(C2)CC1C3` (stereo not given), the larval motility was 0.85 (inactive).

`Cc1ccc(NC(=O)c2cc(Cl)ccc2O)cc1`: the larval motility is 0.656 (inactive).

On to `C=C(C)n1c(=O)n(Cc2ccccc2C)c2ccccc21`, for which the larval motility was 1.39 (inactive).

With `OCCCCn1cnc2c(O)nc(NCc3ccc(Cl)c(Cl)c3)nc21`, the larval motility was 0.982 (inactive).

Take `CC(=O)N1c2ccccc2NC2=C(C(=O)CC(C)(C)C2)C1c1ccc(OCc2ccccc2)cc1` (stereo not given): the larval motility was 1.49 (inactive).

As to `CC[C@H](NC(=O)[C@H](C)NC)C(=O)N1C[C@@H](O)C[C@H]1Cc1c(-c2[nH]c3cc(F)ccc3c2C[C@@H]2C[C@H](O)CN2C(=O)[C@H](CC)NC(=O)[C@H](C)NC)[nH]c2cc(F)ccc12`, the larval motility was 0.407 (inactive).

Take `CCCCc1ccc(S(=O)(=O)Nc2cc(C)on2)cc1`: the larval motility was 0.511 (inactive).

`Nc1nnc(-c2ccc(Cl)cc2)s1`: the larval motility was 0.916 (inactive).
